Results: PubChem BioAssay (EPA / NIEHS)
Several values for one entry are separate records, joined by “and”; a condition that tells them apart may be missing. Identical values can stand only once. Inconclusive results are not listed. The source holds several records for some structures; these can differ, active in one and inactive in another. Activity calls are given as the source filed them. The calls were made as follows: active = hit-call score of the fitted dose curve at least 0.9, where 1 is the maximum; inconclusive = response in the unintended direction; inactive = score below 0.9.

Target: human Serotonin, 5-Hydroxytryptamine Receptor 2A (5HT2A), HTR2A (gene 3356) (UniProt P28223)
Assay: NVS_GPCR_h5HT2A: NovaScreen (NVS) G Protein-Coupled Receptor Assay for human Serotonin, 5-Hydroxytryptamine Receptor 2A (5HT2A) (AID 2283249)
In short: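 Human cortex membranes, cell-free radioligand binding; filter-based scintillation read 1.5 h after dosing. Duplicate screen at 25 uM first; displacement of specific binding (loss of signal) versus DMSO.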

Chain of human Serotonin, 5-Hydroxytryptamine Receptor 2A (5HT2A), HTR2A (gene 3356) (P28223 whole entry, looked up): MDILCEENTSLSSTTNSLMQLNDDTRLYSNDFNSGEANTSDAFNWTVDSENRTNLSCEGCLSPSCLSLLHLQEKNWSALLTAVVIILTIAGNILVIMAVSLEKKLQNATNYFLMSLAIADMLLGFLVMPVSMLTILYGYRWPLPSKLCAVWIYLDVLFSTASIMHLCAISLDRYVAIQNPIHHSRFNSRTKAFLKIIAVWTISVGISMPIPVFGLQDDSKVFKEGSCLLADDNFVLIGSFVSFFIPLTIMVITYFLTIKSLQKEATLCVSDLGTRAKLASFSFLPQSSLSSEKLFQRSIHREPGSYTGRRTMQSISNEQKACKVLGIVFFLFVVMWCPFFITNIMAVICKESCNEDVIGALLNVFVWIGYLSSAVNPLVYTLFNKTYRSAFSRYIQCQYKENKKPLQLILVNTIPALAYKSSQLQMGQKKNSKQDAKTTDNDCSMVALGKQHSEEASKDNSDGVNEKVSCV

Row | SMILES | outcome
1 | S=C(S)NCCNC(=S)S.[Mn+2].[S-]C([S-])=NCCN=C([S-])[S-].[Zn+2] | inactive
2 | N#CSCSc1nc2ccccc2s1 | inactive
3 | C[C@]12CC[C@@H]3c4ccc(O)cc4C[C@@H](CCCCCCCCCS(=O)CCCC(F)(F)C(F)(F)F)[C@H]3[C@@H]1CC[C@@H]2O (stereo not given in full) | inactive

Target: human Serotonin, 5-Hydroxytryptamine Receptor 5A (5HT5A), HTR5A (gene 3361) (UniProt P47898)
Assay: NVS_GPCR_h5HT5A: NovaScreen (NVS) G Protein-Coupled Receptor Assay for human Serotonin, 5-Hydroxytryptamine Receptor 5A (5HT5A) (AID 2283251)
In short: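 Cell-free radioligand displacement binding on HEK293-derived membrane protein, 1 h incubation, filter-based scintillation counting. Primary screen in duplicate at 25 uM, actives followed in concentration series; loss of signal fitted versus DMSO.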

Chain of human Serotonin, 5-Hydroxytryptamine Receptor 5A (5HT5A), HTR5A (gene 3361) (P47898 whole entry, looked up): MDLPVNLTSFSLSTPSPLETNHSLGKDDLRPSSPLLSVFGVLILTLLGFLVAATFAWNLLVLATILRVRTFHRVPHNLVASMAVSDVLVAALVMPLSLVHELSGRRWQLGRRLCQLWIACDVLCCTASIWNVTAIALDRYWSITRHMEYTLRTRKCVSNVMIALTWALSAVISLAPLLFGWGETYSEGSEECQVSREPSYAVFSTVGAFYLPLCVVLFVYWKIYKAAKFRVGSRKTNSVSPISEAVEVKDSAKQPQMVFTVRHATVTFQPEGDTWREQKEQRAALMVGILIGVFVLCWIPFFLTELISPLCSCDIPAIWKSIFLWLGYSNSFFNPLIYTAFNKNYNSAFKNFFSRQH

Row | SMILES | AC50 | outcome
4 | Oc1ccc(C(c2ccc(O)cc2)C(Cl)(Cl)Cl)cc1 | 6.9 µM (active) | –
5 | CCOC(=O)C(C)Oc1ccc(Oc2cnc3cc(Cl)ccc3n2)cc1 (stereo not given) | – | inactive
6 | C[C@]12CC[C@@H]3c4ccc(O)cc4C[C@@H](CCCCCCCCCS(=O)CCCC(F)(F)C(F)(F)F)[C@H]3[C@@H]1CC[C@@H]2O (stereo not given in full) | – | inactive
7 | CCNc1nc(N)nc(Cl)n1 | – | inactive

Target: guinea pig Opioid, Kappa 1 Receptor (OpiateK), OPRK1 (gene 100135587) (UniProt P41144)
Assay: NVS_GPCR_gOpiateK: NovaScreen (NVS) G Protein-Coupled Receptor Assay for guinea pig Opioid, Kappa 1 Receptor (OpiateK) (AID 2283252);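 also: radioligand displacement from kappa opioid receptor in guinea pig cerebellar membranes; active means reduced radioligand binding relative to DMSO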
Protocol: NVS_GPCR_gOpiateK is a biochemical, single-readout assay that uses extracted gene-proteins from Guinea pig cerebellar membranes in a tissue-based cell-free assay. Measurements were taken 2 hours after chemical dosing in a 48-well plate.NVS_GPCR_gOpiateK is one of one assay component(s) measured or calculated from the NVS_GPCR_gOpiateK assay. It is designed to make measurements of radioligand binding, a form of binding reporter, as detected with scintillation counting signals by Filter-based radiodetection technology.Data from the assay component NVS_GPCR_gOpiateK was analyzed into 1 assay endpoint. This assay endpoint, NVS_GPCR_gOpiateK, was analyzed in the positive analysis fitting direction relative to DMSO as the negative control and baseline of activity. Using a type of binding reporter, loss-of-signal activity can be used to understand changes in the binding as they relate to the gene Oprk1. Furthermore, this assay endpoint can be referred to as a primary readout, because the performed assay has only produced 1 assay endpoint. To generalize the intended target to other relatable targets, this assay endpoint is annotated to the gpcr intended target family, where the subfamily is rhodopsin-like receptor.
Binding assays used specific radioligands (tritiated, iodinated) with non-radioactive competitive displacement ligands in agonist or antagonist protocols (as indicated) and various reference compounds and inhibitors to titrate specific binding to receptors and transporters. Most enzyme assays (CYPs, kinases, phosphatases, proteases, HDACs) used recombinant protein and specific substrates (fluorescence mostly, some colorimetric and radioactive) and inhibitors, followed by a biochemical separation of substrate and product. All assays for the biochemical HTS were initially run in duplicate at a single concentration (10 uM for CYP450 assays and 25 uM for all others). […] Each assay was run with positive and negative controls, and concurrent controls on every plate. The follow-up (secondary) screen tested active chemical-pairs in concentration series, as well as a few additional assays not tested in the primary screen, some selected negative inactives, and several cases re-run in the concentration series for confirmatory purposes.

Chain of guinea pig Opioid, Kappa 1 Receptor (OpiateK), OPRK1 (gene 100135587) (P41144 whole entry, looked up): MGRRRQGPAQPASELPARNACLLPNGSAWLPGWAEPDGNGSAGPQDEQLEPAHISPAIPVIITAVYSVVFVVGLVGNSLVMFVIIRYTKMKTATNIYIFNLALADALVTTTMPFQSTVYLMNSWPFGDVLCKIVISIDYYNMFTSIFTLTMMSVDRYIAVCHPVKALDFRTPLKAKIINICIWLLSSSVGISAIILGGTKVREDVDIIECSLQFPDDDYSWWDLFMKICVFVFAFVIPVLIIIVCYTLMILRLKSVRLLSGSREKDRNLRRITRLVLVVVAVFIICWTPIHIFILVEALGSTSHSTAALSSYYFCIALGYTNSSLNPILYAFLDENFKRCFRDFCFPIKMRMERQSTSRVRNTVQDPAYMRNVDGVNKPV

Row | SMILES | outcome | AC50
8 | CC(C)(c1ccc(O)cc1)c1ccc(O)cc1 | inactive | –
9 | CC(C)(C)[C@@H](O)[C@@H](Cc1ccc(Cl)cc1)n1cncn1 | inactive | –
10 | CC(=O)S[C@@H]1CC2=CC(=O)CC[C@]2(C)[C@H]2CC[C@@]3(C)[C@@H](CC[C@@]34CCC(=O)O4)[C@H]12 | – | 13.2 µM (active)
11 | C=CCOC(Cn1ccnc1)c1ccc(Cl)cc1Cl (stereo not given) | – | 12.2 µM (active)

Target: human Serotonin, 5-Hydroxytryptamine Receptor 6 (5HT6), HTR6 (gene 3362) (UniProt P50406)
Assay: NVS_GPCR_h5HT6: NovaScreen (NVS) G Protein-Coupled Receptor Assay for human Serotonin, 5-Hydroxytryptamine Receptor 6 (5HT6) (AID 2283253)
In short: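 Radioligand binding to 5HT6 in HEK293-derived membranes, cell-free, 1 h after dosing; bound ligand measured by filter-based scintillation counting. Primary screen in duplicate at 25 uM; actives retested in concentration series.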

Chain of human Serotonin, 5-Hydroxytryptamine Receptor 6 (5HT6), HTR6 (gene 3362) (P50406 whole entry, looked up): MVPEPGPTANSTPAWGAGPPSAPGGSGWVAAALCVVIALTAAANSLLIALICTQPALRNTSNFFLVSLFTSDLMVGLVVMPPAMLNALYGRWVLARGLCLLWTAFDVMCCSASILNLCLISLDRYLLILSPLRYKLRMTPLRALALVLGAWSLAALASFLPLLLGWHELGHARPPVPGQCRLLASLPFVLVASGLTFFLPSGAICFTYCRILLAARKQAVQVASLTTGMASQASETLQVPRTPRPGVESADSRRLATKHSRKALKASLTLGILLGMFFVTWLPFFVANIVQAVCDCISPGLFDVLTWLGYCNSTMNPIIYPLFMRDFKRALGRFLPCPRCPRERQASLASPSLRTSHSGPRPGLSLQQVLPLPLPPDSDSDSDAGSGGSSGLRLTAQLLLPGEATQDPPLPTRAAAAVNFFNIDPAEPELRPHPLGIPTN

Row | SMILES | AC50
12 | N[C@@H](Cc1cc(I)c(Oc2ccc(O)c(I)c2)c(I)c1)C(=O)O | 6.06 µM (active)
13 | Oc1ccc(C(c2ccc(O)cc2)C(Cl)(Cl)Cl)cc1 | 0.18 µM (active)
14 | O=C(c1ccc(O)cc1O)c1ccc(O)cc1O | 4.96 µM (active)

Target: human Adenosine A1 Receptor (AdoRA1), ADORA1 (gene 134) (UniProt P30542)
Assay: NVS_GPCR_hAdoRA1: NovaScreen (NVS) G Protein-Coupled Receptor Assay for human Adenosine A1 Receptor (AdoRA1) (AID 2283254)
In short: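 Hum. cortical membranes + radioligand, cmpd 1 h; filtration, scintillation count. Readout = decrease vs DMSO. Primary 25 uM dup; hits → conc. series.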

Chain of human Adenosine A1 Receptor (AdoRA1), ADORA1 (gene 134) (P30542 whole entry, looked up): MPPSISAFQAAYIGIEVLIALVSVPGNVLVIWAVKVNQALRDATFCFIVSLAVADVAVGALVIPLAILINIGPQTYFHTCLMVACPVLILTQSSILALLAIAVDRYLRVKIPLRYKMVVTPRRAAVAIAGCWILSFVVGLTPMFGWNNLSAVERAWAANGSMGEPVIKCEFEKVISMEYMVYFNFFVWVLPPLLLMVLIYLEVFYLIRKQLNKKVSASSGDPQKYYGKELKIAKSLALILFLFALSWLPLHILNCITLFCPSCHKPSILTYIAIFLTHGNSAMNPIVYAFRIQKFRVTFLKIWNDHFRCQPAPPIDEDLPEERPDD

Row | SMILES | AC50 | outcome
15 | CC(C)(c1ccc(O)cc1)c1ccc(O)cc1 | 11.9 µM (active) and 1.83 µM (active) | –
16 | N[C@@H](Cc1cc(I)c(Oc2ccc(O)c(I)c2)c(I)c1)C(=O)O | 554 nM (active) | –
17 | CCCCC(CC)COC(=O)c1ccccc1C(=O)O (stereo not given) | – | inactive
18 | CCCCCOC(=O)COc1cc(N2C(=O)C3=C(CCCC3)C2=O)c(F)cc1Cl | – | inactive
19 | Oc1ccc(C(c2ccc(O)cc2)C(Cl)(Cl)Cl)cc1 | – | inactive
20 | COC(=O)c1cccc(C)c1S(=O)(=O)NC(=O)Nc1nc(OCC(F)(F)F)nc(N(C)C)n1 | 10400 nM (active) | –
21 | O=C(c1ccc(O)cc1O)c1ccc(O)cc1O | 11000 nM (active) | –
22 | CCNc1nc(N)nc(Cl)n1 | 207 nM (active) | –

Target: human Serotonin, 5-Hydroxytryptamine Receptor 7 (5HT7), HTR7 (gene 3363) (UniProt P34969)
Assay: NVS_GPCR_h5HT7: NovaScreen (NVS) G Protein-Coupled Receptor Assay for human Serotonin, 5-Hydroxytryptamine Receptor 7 (5HT7) (AID 2283255);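 also: hits reduce specific radioligand binding relative to DMSO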
In short: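 Radioligand displacement on membranes from CHO cells expressing human 5HT7, 1 h incubation, filter-based scintillation counting. Primary screen used a single 25 uM concentration in duplicate; actives were followed up in concentration series.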

Chain of human Serotonin, 5-Hydroxytryptamine Receptor 7 (5HT7), HTR7 (gene 3363) (P34969 whole entry, looked up): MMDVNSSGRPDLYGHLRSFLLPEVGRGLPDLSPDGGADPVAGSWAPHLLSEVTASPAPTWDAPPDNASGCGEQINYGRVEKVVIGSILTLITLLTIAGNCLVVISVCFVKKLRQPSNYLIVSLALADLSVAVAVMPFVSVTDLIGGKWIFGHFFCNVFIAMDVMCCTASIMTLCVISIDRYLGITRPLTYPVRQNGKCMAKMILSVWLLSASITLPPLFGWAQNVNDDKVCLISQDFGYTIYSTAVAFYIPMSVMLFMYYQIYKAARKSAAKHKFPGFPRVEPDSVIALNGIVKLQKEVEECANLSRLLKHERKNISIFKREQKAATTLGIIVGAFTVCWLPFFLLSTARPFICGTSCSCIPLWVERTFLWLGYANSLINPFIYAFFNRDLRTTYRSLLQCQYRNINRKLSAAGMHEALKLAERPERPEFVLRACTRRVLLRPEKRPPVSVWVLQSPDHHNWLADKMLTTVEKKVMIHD

Row | SMILES | outcome | AC50
23 | CC(C)(c1ccc(O)cc1)c1ccc(O)cc1 | inactive | –
24 | S=C(S)NCCNC(=S)S.[Mn+2].[S-]C([S-])=NCCN=C([S-])[S-].[Zn+2] | inactive | 2.48 µM (active) and 5.86 µM (active) and 2.62 µM (active)
25 | CC1(C)C(C=C(Cl)Cl)C1C(=O)OCc1cccc(Oc2ccccc2)c1 (stereo not given) | inactive | –
26 | Cc1nn(C)c(Oc2ccccc2)c1C=NOCc1ccc(C(=O)OC(C)(C)C)cc1 | – | 6.64 µM (active)
27 | CCCCOC(=O)[C@@H](C)Oc1ccc(Oc2ccc(C(F)(F)F)cn2)cc1 | inactive | –
28 | Oc1ccc(C(c2ccc(O)cc2)C(Cl)(Cl)Cl)cc1 | – | 6.91 µM (active)
29 | CCCCCCC(C)OC(=O)COc1nc(F)c(Cl)c(N)c1Cl (stereo not given) | inactive | –
